From PubChem BioAssay (NCI) come the findings set out here.

The nature of the experiment: NCI Yeast Anticancer Drug Screen. Data for the wt1 strain (AID 149).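 Note: 0% = growth of vehicle-treated wt1 cultures.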 As to conditions: S. cerevisiae wt1 strain (SPY 50644) growth inhibition, hits give high values. The protocol:
Growth inhibition of yeast strains with defined genetic alterations is measured as a screen for potential anti-cancer activity. Selected strains with alterations in DNA damage repair or cell cycle control were exposed to compounds and growth inhibition was measured relative to vehicle treated controls. The strain used in this assay is wt1

Compounds without any hit were thinned out: in the full panel of roughly 79,000, 15% have a hit. Unmarked numbers belong to inactive results. The source made the active and inactive calls. Cut-off read from the data, not from the text of the source: active = growth inhibition above about 70%; inactive = the rest.

For `O=C(O)/C=C\C(=O)NNc1ccc(Br)cc1`, the growth inhibition runs as follows: (at 1.2 µM) 2%; (at 3.7 µM) 97% (active); (at 11.0 µM) 99% (active); (at 33.0 µM) 99% (active); (at 100.0 µM) 99% (active).

Consider `Cc1cc(NC(=S)SCc2ccc(Cl)cc2)ccc1Cl`, for which the growth inhibition (at 1.2 µM) is 11%; the growth inhibition (at 3.7 µM) is 24%; the growth inhibition (at 11.0 µM) is 63%; the growth inhibition (at 33.0 µM) was 98% (active); the growth inhibition (at 100.0 µM) is 98% (active).

With `CCCCOc1ccc(Nc2c3ccccc3nc3ccccc23)cc1`, the growth inhibition was -12% (at 1.2 µM); -24% (at 3.7 µM); 69% (at 11.0 µM); 98% (active) (at 33.0 µM); 83% (active) (at 100.0 µM).

Turning to `CCC(C)C(=O)OCC(=O)c1ccc(-c2ccccc2)cc1` (stereo not given), the growth inhibition reads like this: (at 1.2 µM) -1%; (at 3.7 µM) -2%; (at 11.0 µM) -2%; (at 33.0 µM) -5%; (at 100.0 µM) -7%.

As for `CC[C@@]1(OC(=O)CN(C)C)C(=O)OCc2c1cc1n(c2=O)Cc2cc3ccccc3nc2-1`, the growth inhibition was -1% (at 1.2 µM); 1% (at 3.7 µM); 23% (at 11.0 µM); 85% (active) (at 33.0 µM); 93% (active) (at 100.0 µM).

On to `O=S(=O)(O)c1ccc2c(N=Nc3c(O)ccc4ccccc34)cccc2c1`, for which the growth inhibition (at 1.2 µM) was 0%; the growth inhibition (at 3.7 µM) was 1%; the growth inhibition (at 11.0 µM) is 21%; the growth inhibition (at 33.0 µM) was 50%; the growth inhibition (at 100.0 µM) is 71% (active).

Regarding `[N-]=[N+]=NC1CC(n2ccc(=O)[nH]c2=O)OC1COC(c1ccccc1)(c1ccccc1)c1ccccc1` (stereo not given), the growth inhibition by setting is: (at 1.2 µM) 1%; (at 3.7 µM) 4%; (at 11.0 µM) 11%; (at 33.0 µM) 89% (active); (at 100.0 µM) 91% (active).

Turning to `O=C(Nc1ccn(C2CC(O)C(COC(c3ccccc3)(c3ccccc3)c3ccccc3)O2)c(=O)n1)c1ccccc1` (stereo not given), the growth inhibition (at 1.2 µM) was -40%; the growth inhibition (at 3.7 µM) is -22%; the growth inhibition (at 11.0 µM) was 94% (active); the growth inhibition (at 33.0 µM) was 94% (active); the growth inhibition (at 100.0 µM) was 89% (active).
